Among the data in PubChem BioAssay (Tox21) are Potency values, retold here.

Values joined by “and” are separate entries in the source; they are usually repeats but may differ in a detail not shown here. Identical values can stand only once. Records with an inconclusive call do not appear. A call without a number means that no potency is given here. Some compounds were tested as several samples or in several runs, with calls that do not always agree. Active and inactive are the calls of the source. Calls come from the whole dose curve; as a rule, active = well fitted activation curve with a large enough effect in the repeat runs; inconclusive = weak or mixed curves; inactive = flat fitted curve, though single readings scatter.
Potency is the fitted concentration of half-maximal effect.

The nature of this experiment: A CellTox Green Cytotoxicity Assay to monitor cytotoxicity in HepG2 cells - 24 hour (AID 1224878). Note: nearly all actives have a fitted effect of over 45% in size. The conditions noted are these: CellTox Green fluorescence; series mostly up to 76.8 µM. The source says: National Center for Advancing Translational Sciences [NCATS]
NIH Chemical Genomics Center [NCGC]
U.S. Environmental Protection Agency [EPA]
National Institutes of Environmental Health Sciences [NIEHS]
National Toxicology Program [NTP]
Cell-based models are critical for drug discovery. Determining the natural cytotoxic effects resulting from test compounds is an essential research activity. A CellTox Green Cytotoxicity Assay to monitor cytotoxicity in real time of continues cell culture during 40 hours of the compound treatment was used to screen Tox21 10K library compounds in HepG2 cells. CellTox Green Cytotoxicity Assay is a nonlytic, homogeneous, biofluorescent method to measure cytotoxicity in cell culture after experimental manipulation. The assay system uses a proprietary asymmetric cyanine dye that is excluded from viable cells but preferentially stains the dead cell's DNA. […] Viable cells produce no appreciable increases in fluorescence. Therefore, the fluorescence signal produced by the binding interaction with dead cell DNA is proportional to cytotoxicity.
The mixture of HepG2 cell suspension and reagents were dispensed at 600cells/6 ul/well in 1536-well tissue culture treated black solid bottom plates using a Multidrop dispenser. After the assay plates were incubated at a 37 C/5% CO2 incubator for 5 hours, 23 nL of compounds dissolved in DMSO, positive and negative controls was transferred to the assay plate by a pintool work station. The plates were incubated at 37 C for 40 hours. The fluorescence intensity were measured at 0h, 8h, 16h, 24h, 32h and 40h time points using ViewLux plate reader during compound treatment.
Take `CCCCOCCOCCOC(C)=O`: the Potency result was “inactive”. Take `Cc1cnc(NC(=O)C2=C(O)c3ccccc3S(=O)(=O)N2C)s1`: the Potency result was “inactive”. The result for `O=C(O)CCCCC1CCSS1` (stereo not given) reads “inactive”; that for `c1ccc2[nH]c(-c3cscn3)nc2c1`, “inactive”; that for `CO[C@H]1C=CO[C@@]2(C)Oc3c(C)c(O)c4c(O)c(c(/C=N/N5CCN(C)CC5)c(O)c4c3C2=O)NC(=O)/C(C)=C\C=C[C@H](C)[C@H](O)[C@@H](C)[C@@H](O)[C@@H](C)[C@H](OC(C)=O)[C@@H]1C`, “inactive”. The result for `NCCNc1cccc2ccccc12` reads 53.6 µM (active) and inactive. The result for `CC(C)(C)NCC(O)c1ccc(O)c(CO)c1` (stereo not given) reads “inactive”; that for `Nc1cccc(N)c1`, “inactive”; that for `NC(=O)N/N=C/c1ccc([N+](=O)[O-])o1`, “inactive”.

Regarding `NC(=O)OCC(COC(N)=O)c1ccccc1`, the Potency result was “inactive”. As to `CCCCCCCC(=O)OCC(O)CO` (stereo not given), the Potency result is “inactive”. The result for `CC(C)CC(C)CC(O)CC(C)C` (stereo not given) reads “inactive”; that for `C#C[C@]1(O)CC[C@H]2[C@@H]3CCc4cc(O)ccc4[C@H]3CC[C@@]21C`, 43.3 µM (active) and 6.7 nM (active); that for `CC(O)COc1ccccc1` (stereo not given), “inactive”. Turning to `O=C(O)CN(CC(=O)O)CC(=O)O`, the Potency result is “inactive”. Then `CCCCOC(=O)CCCCCCCCC(=O)OCCCC`, with “inactive”. Take `COc1ccccc1O`: the Potency result was “inactive”. Then `C=CCOC(=O)CC(C)C`, with “inactive”.

With `CCCCOCCOCCSC#N`, the Potency entry was “inactive”.

Consider `Cc1cccc(C)c1O`, for which the Potency result was “inactive”. Then `C/C=C/c1ccc(O)c(OC)c1`, with “inactive”; and `Oc1cccc(O)c1`, with “inactive”; and `COc1cc(C=O)ccc1O`, with “inactive”. The result for `COc1ccc(O)cc1` reads “inactive”; that for `O=[N+]([O-])c1ccc(O)cc1`, “inactive”. The result for `O=c1c(-c2ccc(O)cc2)coc2cc(O)cc(O)c12` reads “inactive”; that for `COC(=O)c1ccc(C=O)cc1`, “inactive”; that for `C[C@]12CC[C@@H]3c4ccc(O)cc4CC[C@H]3[C@@H]1CCC2=O`, “inactive”. Take `C[C@]12CC[C@@H]3c4ccc(O)cc4C[C@@H](CCCCCCCCCS(=O)CCCC(F)(F)C(F)(F)F)[C@H]3[C@@H]1CC[C@@H]2O` (stereo not given in full): the Potency result is “inactive”. Then `CC(C)=CCC/C(C)=C/CO`, with “inactive”; and `CC(=O)/C=C/C1=C(C)CCCC1(C)C`, with “inactive”; and `C=C(C)C(N)=O`, with “inactive”. `COC(=O)C1CCC(C(=O)OC)CC1` (stereo not given): the Potency result is “inactive”. Then `O=C1OC(c2ccc(O)cc2)(c2ccc(O)cc2)c2ccccc21`, with “inactive”; and `CC(=O)c1ccc(S(=O)(=O)NC(=O)NC2CCCCC2)cc1`, with “inactive”; and `CC1=NN(c2ccccc2)C(=O)C1`, with “inactive”.

`CCCCNC(=O)NS(=O)(=O)c1ccc(N)cc1`: the Potency result is “inactive”. Then `CCc1cc(C(N)=S)ccn1`, with “inactive”; and `C#C[C@]1(O)CC[C@H]2[C@@H]3CCC4=CC(=O)CC[C@@H]4[C@H]3CC[C@@]21CC`, with “inactive and 38.9 µM (active)”; and `CCn1cc(C(=O)O)c(=O)c2ccc(C)nc21`, with “inactive”.
